Hits are enriched below; roughly 0.5% of the tested compounds scored in any of these assays.
phage Ecoli inh: E. coli growth loss with phage present | growth absorbance | inhibition, % at 11.9 µM | actives 0.26% (n = 360,000) | AID 651602; in the data active = inhibition above about 11%
E coli growth-1: bacterial growth inhibition, counter-screen for AddAB inhibitors | E. coli V3065 growth, OD600 absorbance, 18 h | inhibition, % at 11.9 µM | actives 0.27% (n = 330,000) | AID 449728;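 active = inhibition above the campaign's mean inhibition across all tested compounds plus 3 SD, cut at about 9.9% in these data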;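 note: uninfected addAB+ strain grown without phage in ampicillin broth; 0% = DMSO wells and 100% = ciprofloxacin 0.95 µg/ml wells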
E coli growth-2: E. coli growth inhibition. actives 0.21% (n = 330,000). Escherichia coli growth, OD600, 23 h; active compounds read low. OD600 absorbance (test concentration not listed);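 active = OD600 absorbance below the run mean of sample wells minus 3.6 SD, in any replicate, cut at about 0.56 in these data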
Tat export inh: blocks Tat-dependent protein export in E. coli | E. coli MC4100 TorA-mCherry Tat export, fluorescence | inhibition, % at 10 µM | actives 0.036% (n = 340,000) | AID 488895;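 active = mean replicate inhibition at least 50% and at least half of replicates individually reaching 50%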;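 note: exported cargo escapes ClpAP degradation while cytoplasmic cargo is degraded and loses fluorescence; 0% = median of neutral control wells and 100% = median of NaSCN control wells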
AddAB inh: less growth of phage-infected E. coli with AddAB | E. coli expressing H. pylori AddAB, absorbance growth | AID 435030 | inhibition, % at 11.9 µM | actives 0.29% (n = 330,000); in the data active = inhibition above about 12%;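 note: 0% = vehicle wells of infected cells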
AddAB confirm: growth loss of T4-infected E. coli expressing H. pylori AddAB, confirmed; actives 64% (n = 880); inhibition, % at 11.9 µM; shares compounds with AddAB inh; E. coli V3065 expressing H. pylori AddAB, T4 phage, OD; T4 phage with gene 2 nonsense mutations;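 active = mean inhibition above a set limit taken from the earlier primary screen, cut at about 13% in these data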;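 note: higher means less bacterial growth since AddAB block lets phage replicate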
RecBCD counter: reduces growth of phage-infected RecBCD+ E. coli, AddAB inhibitor counter-screen; shares compounds with AddAB inh; E. coli V66 + mutant T4 phage, OD growth; inhibition, % at 11.9 µM; actives 73% (n = 880);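 active = mean inhibition above the mean of solvent-only control wells plus 3 SD, cut at about 4% in these data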;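 note: optical density read after an 18 h incubation at 37 °C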
Bact viability: counter-screen: bacterial growth inhibition; inhibition, % at 11.9 µM; actives 35% (n = 880); AID 488956; bacterial viability, absorbance (AddAB counterscreen); shares compounds with AddAB inh; in the data active = inhibition above about 25%
RecBCD conf: growth loss of phage-infected V66 E. coli, RecBCD confirmation screen. shares compounds with phage Ecoli inh. E. coli V66 + T4 2- phage, growth OD. inhibition, % at 11.9 µM. actives 45% (n = 890). AID 651982;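 active = mean inhibition over triplicates exceeding the hit threshold derived in the original primary screen, cut at about 11% in these data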
Ecoli viability: counter-screen for RecBCD inhibitors: inhibitors of bacterial viability | shares compounds with phage Ecoli inh | E. coli viability, absorbance (OD) growth | inhibition, % at 11.9 µM | actives 29% (n = 890); in the data active = inhibition above about 20%;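 note: E. coli strain V66 grown with compound alone and no phage infection; 0% = bacteria with DMSO vehicle only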
AddAB counter: growth loss of phage-infected AddAB E. coli, RecBCD counter-screen | shares compounds with phage Ecoli inh | E. coli expressing H. pylori AddAB + T4 phage, OD growth; gene 2 mutant T4, recBCD-deleted host | inhibition, % at 11.9 µM | actives 45% (n = 890) | AID 651984;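 active = mean inhibition above the solvent-only control wells' mean plus 3 SD, cut at about 22% in these data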;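 note: higher means less bacterial growth from phage killing when AddAB is blocked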
Numbers without * were called inactive; / = no result given.

SMILES | phage Ecoli inh | E coli growth-1 | E coli growth-2 | Tat export inh | AddAB inh | AddAB confirm | RecBCD counter | Bact viability | RecBCD conf | Ecoli viability | AddAB counter
CN(C)C(=O)c1cc(Cl)ccc1Sc1cc(Cl)ccc1Cl | 0.7 | 2.6 | 0.672 | -2.4 | 3.6 | / | / | / | / | / | /
CN(C)c1ccc(C=Nn2c(COc3ccccc3)n[nH]c2=S)cc1 | / | / | 0.653 | / | / | / | / | / | / | / | /
O=C(N/N=C\c1ccc([N+](=O)[O-])o1)c1cncc(Br)c1 | 3.4 | 4.7 | / | -18.6 | 8.6 | / | / | / | / | / | /
CCOc1ccc(C(=NO)C(C)NO)cc1 (stereo not drawn) | / | / | 0.69 | / | / | / | / | / | / | / | /
CC[C@@H](C)[C@@H]1CN([C@@H](C)CN2CCC[C@H]2CN2C(N)=NC[C@H]2CC(C)C)C(=N)N1CCc1ccc(Cl)c(Cl)c1 | 4.7 | 1.4 | / | 10.7 | 2.2 | / | / | / | / | / | /
Brc1ccc(NN=C(N=Nc2nn[nH]n2)c2ccccc2)cc1 | / | / | 0.598 | / | / | / | / | / | / | / | /
CCn1cc(C(=O)O)c(=O)c2cc(F)c(NN=Cc3ccccc3[N+](=O)[O-])cc21 | / | / | 0.704 | / | / | / | / | / | / | / | /
CCOC(=O)C1=Nc2ccccc2C1=[N+]=[N-] | 91.2* | 96.2* | / | 10.8 | 97.8* | 100.2* | 97.9* | 100.5* | 97.8* | 99.1* | 100.8*
COC(=O)NN=Cc1ccc([N+](=O)[O-])s1 | / | / | 0.623 | / | / | / | / | / | / | / | /
Cc1ccc(C)c(S(=O)(=O)N2CCN(Cc3ccc(O)c4ncccc34)CC2)c1 | 17.1* | 15.8* | 0.659 | 1.3 | 17.4* | 12.6* | 15.0* | 10.1 | 8.2 | 13.0 | 19.4
CCn1cc(C(=O)O)c(=O)c2cc(F)c(N3CCN(C(=S)NC(=O)c4ccccc4C)CC3)cc21 | 97.1* | 100.4* | 0.071* | 58.6* | 98.6* | 99.4* | 100.7* | 99.9* | 103.6* | 105.2* | 104.3*
CCn1cc(C(=O)O)c(=O)c2cc(F)c(N3CCN(C(=S)NC(=O)c4cc(OC)cc(OC)c4)CC3)cc21 | 97.5* | 97.9* | 0.083* | 21.7 | 98.0* | 100.5* | 100.4* | 100.5* | 104.5* | 104.5* | 105.6*
O=C(O)CCC(=O)Nc1nnc(C(F)(F)F)s1 | 2.2 | -1.3 | 0.769 | 1.2 | 1.2 | / | / | / | / | / | /
COc1ccc(C=NNC(=O)c2ccc3c(c2)OCO3)c(C(=O)O)c1OC | / | / | 0.594 | / | / | / | / | / | / | / | /
COc1ccc(C=CC(=O)c2ccc([N+](=O)[O-])o2)cc1OC | / | / | 0.543 | / | / | / | / | / | / | / | /
O=C(Cn1cnc2ccccc21)Nc1ccc(SC(F)F)cc1 | 16.9* | 13.2* | 0.548 | -29.0 | 15.0* | 6.7 | 13.2* | 9.7 | 6.3 | 9.4 | 10.6
N#Cc1nccnc1S(=O)(=O)c1cccs1 | 18.3* | 12.7* | 0.491* | / | 18.9* | 64.4* | 16.6* | 16.1 | 17.2* | 16.4 | 32.7*
CC(C)N1CCc2c(sc(NC(=O)c3ccc([N+](=O)[O-])o3)c2C(N)=O)C1 | 34.2* | 99.7* | / | 30.7 | 99.8* | 102.2* | 47.9* | 103.0* | 37.7* | 62.0* | 102.9*
CCCC(=O)NC(c1cccs1)c1cc(Cl)c2cccnc2c1O (stereo not drawn) | 21.0* | 28.6* | 0.701 | 2.3 | 26.8* | 22.5* | 20.4* | 19.6 | 11.2* | 14.2 | 19.3
CCC(=O)NC(c1ccco1)c1cc(Cl)c2cccnc2c1OC (stereo not drawn) | 0.8 | -1.0 | 0.682 | -19.6 | 0.3 | / | / | / | / | / | /
